From PubChem BioAssay (Tox21)
Records with an inconclusive call do not appear. Activity calls are given as the source filed them. Unless noted, calls come from the whole dose curve; as a rule, active = well fitted curve in the direction sought with a large enough effect in the repeat runs; inconclusive = weak or mixed curves; inactive = no such curve, though single readings can be large; an effect the other way counts as inactive or inconclusive.

Assays:
[1] = biological target: Thyrotropin-releasing hormone receptor (Homo sapiens) (UniProt P34981); assay: qHTS assay to identify small molecule agonists of the thyrotropin-releasing hormone receptor (TRHR) signaling pathway (AID 1346891; calls by dose curve;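 note: HEK293 cells expressing TRHR with calcium dye readout; series mostly up to about 58 µM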)
Sequence of Thyrotropin-releasing hormone receptor (Homo sapiens) (P34981 whole entry, looked up): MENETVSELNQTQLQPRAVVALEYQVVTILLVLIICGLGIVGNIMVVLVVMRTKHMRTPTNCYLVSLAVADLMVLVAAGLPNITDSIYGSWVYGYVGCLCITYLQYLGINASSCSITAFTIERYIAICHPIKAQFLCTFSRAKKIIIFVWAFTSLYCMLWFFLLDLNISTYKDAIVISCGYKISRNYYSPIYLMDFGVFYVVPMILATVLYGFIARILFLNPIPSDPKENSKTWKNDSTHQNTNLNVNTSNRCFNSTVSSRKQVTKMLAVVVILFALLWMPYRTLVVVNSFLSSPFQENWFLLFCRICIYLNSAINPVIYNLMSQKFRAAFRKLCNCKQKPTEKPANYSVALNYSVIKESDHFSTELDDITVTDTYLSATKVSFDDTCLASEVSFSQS
In short: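 Kinetic fluorescence (3 min, 1 s intervals) reported intracellular calcium after compound transfer onto TRHR-Hek293 cells pre-loaded with dye for 2 h at 37 °C.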

[2] = Human pregnane X receptor (PXR) small molecule agonists, qHTS cell viability counter screen (AID 1346977); note: nearly all actives have a fitted effect of over 50% in size; note: potency is the fitted concentration of half-maximal effect
In short: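 HepG2 cells stably carrying the PXR-Luc reporter are cultured with 5% charcoal-stripped FBS and treated with compounds for 24hr. CellTiter-Fluor is added at 23hr and fluorescence is read after 1hr.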

[3] = Caspase-3/7 induction in HepG2 cells by small molecules, qHTS assay (AID 1346978); note: nearly all actives have a fitted effect of over 15% in size
In short: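 Caspase-3/7 induction was measured by Caspase-Glo 3/7 luminescence (30 min, room temperature) after a 17 hr compound exposure of wild-type HepG2 cells seeded at 2,000 per well and pre-incubated 5 hr.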

[4] = Caspase-3/7 induction in CHO-K1 cells by small molecules, qHTS cell viability counter screen (AID 1346979); note: nearly all actives have a fitted effect of over 35% in size; note: potency is the fitted concentration of half-maximal effect
In short: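 Seeding: 1,500 CHO-K1 cells/well. Rest: 5hr, 37C. Treatment: compounds in DMSO, 16hr. Read: CellTiter-Fluor, 1hr, fluorescence.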

[5] = Caspase-3/7 induction in CHO-K1 cells by small molecules, qHTS assay (AID 1346980); note: nearly all actives have a fitted effect of over 15% in size
In short: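 Luminescent Caspase-Glo 3/7 read (30min, room temperature) quantified apoptosis induction. Cells were wild-type CHO-K1, treated with compound for 17hr at 37 C and 5% CO2.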

[6] = Caspase-3/7 induction in HepG2 cells by small molecules, qHTS cell viability counter screen (AID 1346981); note: nearly all actives have a fitted effect of over 30% in size; note: potency is the fitted concentration of half-maximal effect
In short: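 Wild-type HepG2 cells, 2,000/well, settled 5 hr at 37 C, 5% CO2 before compound addition. Viability read by CellTiter-Fluor fluorescence, reagent added after 16 hr compound exposure, then 1 hr at 37C, in the same wells as the caspase read.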

[7] = biological target: Nuclear receptor subfamily 1 group I member 2 (Homo sapiens) (UniProt O75469); assay: Human pregnane X receptor (PXR) small molecule agonists, qHTS assay (AID 1346982); note: nearly all actives have a fitted effect of over 35% in size; note: potency is the fitted concentration of half-maximal effect
Sequence of Nuclear receptor subfamily 1 group I member 2 (Homo sapiens) (O75469 whole entry, looked up): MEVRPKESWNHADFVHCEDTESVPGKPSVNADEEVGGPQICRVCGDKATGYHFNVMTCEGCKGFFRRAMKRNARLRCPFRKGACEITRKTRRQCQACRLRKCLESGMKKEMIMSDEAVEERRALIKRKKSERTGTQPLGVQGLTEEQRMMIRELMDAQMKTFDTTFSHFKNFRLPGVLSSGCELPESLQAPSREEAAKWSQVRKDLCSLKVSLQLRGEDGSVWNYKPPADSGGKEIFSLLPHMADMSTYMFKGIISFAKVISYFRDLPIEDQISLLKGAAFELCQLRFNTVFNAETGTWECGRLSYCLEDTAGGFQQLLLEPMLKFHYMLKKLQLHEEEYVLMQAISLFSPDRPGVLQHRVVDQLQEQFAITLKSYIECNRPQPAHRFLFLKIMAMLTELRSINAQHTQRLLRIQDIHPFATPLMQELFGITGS
In short: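 PXR-Luc HepG2 reporter cells (CYP3A4-driven luciferase) in 5% charcoal-stripped FBS medium, plated 5 h before compound addition, then treated 24 h at 37C. Luciferase read by ONE-Glo luminescence after 30 min at room temperature.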

[8] = biological target: Nuclear receptor subfamily 1 group I member 2 (Rattus norvegicus) (UniProt Q9R1A7); assay: Rat pregnane X receptor (rPXR) activation by small molecules, qHTS assay (AID 1346983); conditions: rPXR luciferase reporter cells, One-Glo luminescence, 24 h; max activation: stronger effect = higher value; note: nearly all actives have a fitted effect of over 20% in size; note: potency is the fitted concentration of half-maximal effect
Sequence of Nuclear receptor subfamily 1 group I member 2 (Rattus norvegicus) (Q9R1A7 whole entry, looked up): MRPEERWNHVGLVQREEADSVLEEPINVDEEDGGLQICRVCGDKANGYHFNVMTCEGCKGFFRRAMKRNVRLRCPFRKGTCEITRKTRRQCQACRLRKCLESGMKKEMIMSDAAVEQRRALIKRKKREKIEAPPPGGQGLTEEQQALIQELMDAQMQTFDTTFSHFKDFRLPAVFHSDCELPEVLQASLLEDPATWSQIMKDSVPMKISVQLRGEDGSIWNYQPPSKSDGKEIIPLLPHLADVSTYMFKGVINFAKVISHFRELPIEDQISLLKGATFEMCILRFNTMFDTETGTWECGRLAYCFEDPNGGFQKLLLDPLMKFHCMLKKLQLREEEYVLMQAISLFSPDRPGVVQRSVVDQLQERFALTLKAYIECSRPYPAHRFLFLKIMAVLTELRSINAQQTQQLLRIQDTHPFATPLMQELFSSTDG
In short: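 Luminescent readout (One-Glo luciferase, 30 min room temperature) followed 24 hr compound treatment at 37 C of rPXR cells plated 2,000 per well and preincubated 5hr; qHTS format with compounds delivered in DMSO.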

[9] = biological target: Nuclear receptor subfamily 1 group I member 2 (Homo sapiens) (UniProt O75469); assay: CYP3A4 induction through human pregnane X receptor (PXR) by small molecules, qHTS assay (AID 1346984); note: nearly all actives have a fitted effect of over 40% in size; note: potency is the fitted concentration of half-maximal effect
In short: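 DPX-2 HepG2 cells carrying a PXR response element and CYP3A4-promoter luciferase construct, treated with compounds 24 hr at 37C. Then P450-Glo CYP3A4 Luciferin-IPA substrate (3uM final) for 3 hr at 37C, One-Glo added, luminescence read.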

[10] = biological target: Cytochrome P450 2D6 (Homo sapiens) (UniProt P10635); assay: Cytochrome P450 Family 2 Subfamily D Member 6 (CYP2D6) small molecule antagonists: luciferase reporter qHTS assay (AID 1671196); note: nearly all actives have a fitted effect of over 50% in size; note: potency is the fitted concentration of half-maximal effect
Sequence of Cytochrome P450 2D6 (Homo sapiens) (P10635 whole entry, looked up): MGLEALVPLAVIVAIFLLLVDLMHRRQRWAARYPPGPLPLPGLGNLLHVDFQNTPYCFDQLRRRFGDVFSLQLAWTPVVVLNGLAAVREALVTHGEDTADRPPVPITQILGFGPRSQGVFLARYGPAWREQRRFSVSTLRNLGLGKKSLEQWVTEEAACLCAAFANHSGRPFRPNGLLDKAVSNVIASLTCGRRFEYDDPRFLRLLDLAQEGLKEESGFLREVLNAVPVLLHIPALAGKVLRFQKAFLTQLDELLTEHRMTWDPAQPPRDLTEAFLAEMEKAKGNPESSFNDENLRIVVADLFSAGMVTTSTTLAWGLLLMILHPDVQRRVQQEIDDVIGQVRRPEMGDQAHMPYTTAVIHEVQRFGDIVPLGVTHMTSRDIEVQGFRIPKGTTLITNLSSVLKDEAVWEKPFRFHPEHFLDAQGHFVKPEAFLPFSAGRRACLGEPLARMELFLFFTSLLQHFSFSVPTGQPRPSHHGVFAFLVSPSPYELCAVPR
In short: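 Cell-free P450-Glo system: CYP2D6 with proluciferin substrate was pre-incubated with compound for 10 min, then reacted with NADPH regeneration for 1 h at room temperature. Luciferin product was detected after 20 min, and data were reported as relative luminescence units.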

[11] = biological target: Cytochrome P450 2C19 (Homo sapiens) (UniProt P33261); assay: Cytochrome P450 Family 2 Subfamily C Member 19 (CYP2C19) small molecule antagonists: luciferase reporter qHTS assay (AID 1671197); note: nearly all actives have a fitted effect of over 65% in size; note: potency is the fitted concentration of half-maximal effect
Sequence of Cytochrome P450 2C19 (Homo sapiens) (P33261 whole entry, looked up): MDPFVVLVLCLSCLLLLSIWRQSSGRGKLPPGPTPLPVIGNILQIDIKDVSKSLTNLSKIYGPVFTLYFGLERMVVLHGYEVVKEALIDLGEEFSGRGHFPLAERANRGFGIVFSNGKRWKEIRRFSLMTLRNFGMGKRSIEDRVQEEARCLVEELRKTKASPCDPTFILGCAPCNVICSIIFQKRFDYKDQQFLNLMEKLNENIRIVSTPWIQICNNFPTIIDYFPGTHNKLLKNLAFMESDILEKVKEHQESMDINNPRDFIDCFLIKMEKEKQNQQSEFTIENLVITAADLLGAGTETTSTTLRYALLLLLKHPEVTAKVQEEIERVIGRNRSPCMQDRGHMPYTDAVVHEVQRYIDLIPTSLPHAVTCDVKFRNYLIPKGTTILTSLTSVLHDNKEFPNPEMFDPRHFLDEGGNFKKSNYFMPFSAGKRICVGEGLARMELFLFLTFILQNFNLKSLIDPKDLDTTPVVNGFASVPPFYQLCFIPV
In short: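 Quantitative high-throughput screen of the Tox21 library using CYP2C19 with proluciferin substrate. Reaction: NADPH regeneration, 37C, 1 h, after 10 min compound preincubation at room temperature. Readout: luminescence.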

[12] = biological target: Voltage-gated inwardly rectifying potassium channel KCNH2 (Homo sapiens) (UniProt Q12809); assay: Human Ether-a-go-go-Related Gene (hERG) channel small molecule antagonists: fluorescence cell-based qHTS assay (AID 1671200); note: nearly all actives have a fitted effect of over 50% in size; note: potency is the fitted concentration of half-maximal effect
Sequence of Voltage-gated inwardly rectifying potassium channel KCNH2 (Homo sapiens) (Q12809 whole entry, looked up): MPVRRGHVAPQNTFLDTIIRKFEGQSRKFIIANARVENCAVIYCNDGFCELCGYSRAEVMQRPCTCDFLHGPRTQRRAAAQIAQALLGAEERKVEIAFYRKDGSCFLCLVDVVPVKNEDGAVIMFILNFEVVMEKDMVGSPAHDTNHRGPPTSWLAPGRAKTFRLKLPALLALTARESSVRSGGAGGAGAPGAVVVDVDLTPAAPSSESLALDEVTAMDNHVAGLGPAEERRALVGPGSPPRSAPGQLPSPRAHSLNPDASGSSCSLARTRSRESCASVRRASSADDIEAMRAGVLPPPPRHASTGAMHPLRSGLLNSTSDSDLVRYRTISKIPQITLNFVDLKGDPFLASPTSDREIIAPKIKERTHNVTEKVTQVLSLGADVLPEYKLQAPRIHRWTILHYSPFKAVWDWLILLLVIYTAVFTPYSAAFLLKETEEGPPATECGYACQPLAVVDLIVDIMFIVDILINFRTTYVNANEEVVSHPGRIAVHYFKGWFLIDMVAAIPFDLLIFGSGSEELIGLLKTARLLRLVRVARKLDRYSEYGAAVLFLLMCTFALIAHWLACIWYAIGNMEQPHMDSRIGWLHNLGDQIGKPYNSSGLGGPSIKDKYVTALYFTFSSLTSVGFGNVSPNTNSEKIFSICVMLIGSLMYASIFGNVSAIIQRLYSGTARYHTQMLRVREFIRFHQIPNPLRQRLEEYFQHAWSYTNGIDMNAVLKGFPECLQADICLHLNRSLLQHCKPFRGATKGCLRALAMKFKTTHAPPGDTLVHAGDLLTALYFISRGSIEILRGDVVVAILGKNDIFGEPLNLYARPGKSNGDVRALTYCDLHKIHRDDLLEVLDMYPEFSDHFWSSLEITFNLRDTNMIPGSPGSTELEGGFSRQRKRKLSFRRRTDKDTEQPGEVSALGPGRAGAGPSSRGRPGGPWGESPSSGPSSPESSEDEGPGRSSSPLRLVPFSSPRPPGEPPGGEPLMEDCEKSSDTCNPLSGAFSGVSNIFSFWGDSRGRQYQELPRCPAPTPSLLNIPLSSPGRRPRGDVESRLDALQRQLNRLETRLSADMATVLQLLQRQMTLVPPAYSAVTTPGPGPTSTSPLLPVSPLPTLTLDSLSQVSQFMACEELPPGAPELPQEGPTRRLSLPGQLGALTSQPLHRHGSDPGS
In short: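 First, 1000 cells per well are seeded and cultured overnight at 37 C. Next, FluxOR II dye is loaded for 1 h at room temperature, protected from light. After 10 more minutes, stimulus is added and fluorescence is read.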

[13] = biological target: Cytochrome P450 2C9 (Homo sapiens) (UniProt P11712); assay: Cytochrome P450 Family 2 Subfamily C Member 9 (CYP2C9) small molecule antagonists: luciferase reporter qHTS assay (AID 1671198); note: nearly all actives have a fitted effect of over 50% in size; note: potency is the fitted concentration of half-maximal effect
Sequence of Cytochrome P450 2C9 (Homo sapiens) (P11712 whole entry, looked up): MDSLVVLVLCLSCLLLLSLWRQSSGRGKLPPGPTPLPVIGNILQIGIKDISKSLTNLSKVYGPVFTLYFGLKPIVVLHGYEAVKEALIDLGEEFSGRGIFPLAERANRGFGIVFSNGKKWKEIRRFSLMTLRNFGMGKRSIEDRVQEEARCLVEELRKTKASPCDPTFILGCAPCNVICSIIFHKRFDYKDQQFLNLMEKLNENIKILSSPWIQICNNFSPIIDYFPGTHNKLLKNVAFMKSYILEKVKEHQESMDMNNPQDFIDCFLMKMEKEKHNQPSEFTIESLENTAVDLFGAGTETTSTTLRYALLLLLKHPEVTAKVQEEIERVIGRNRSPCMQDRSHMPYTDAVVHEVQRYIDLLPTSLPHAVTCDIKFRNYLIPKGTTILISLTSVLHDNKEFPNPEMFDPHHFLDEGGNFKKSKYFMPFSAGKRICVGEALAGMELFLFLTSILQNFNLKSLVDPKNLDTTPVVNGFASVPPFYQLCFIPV
In short: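 Enzyme-substrate mix preincubated with compound 10 min at room temperature; reaction started with NADPH regeneration solution, 1 h 37C. Luminescent luciferin product read after 20 min detection reagent.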

[14] = biological target: Cytochrome P450 1A2 (Homo sapiens) (UniProt P05177); assay: Cytochrome P450 Family 1 Subfamily A Member 2 (CYP1A2) small molecule antagonists: luciferase reporter qHTS assay (AID 1671199); note: nearly all actives have a fitted effect of over 50% in size; note: potency is the fitted concentration of half-maximal effect
Sequence of Cytochrome P450 1A2 (Homo sapiens) (P05177 whole entry, looked up): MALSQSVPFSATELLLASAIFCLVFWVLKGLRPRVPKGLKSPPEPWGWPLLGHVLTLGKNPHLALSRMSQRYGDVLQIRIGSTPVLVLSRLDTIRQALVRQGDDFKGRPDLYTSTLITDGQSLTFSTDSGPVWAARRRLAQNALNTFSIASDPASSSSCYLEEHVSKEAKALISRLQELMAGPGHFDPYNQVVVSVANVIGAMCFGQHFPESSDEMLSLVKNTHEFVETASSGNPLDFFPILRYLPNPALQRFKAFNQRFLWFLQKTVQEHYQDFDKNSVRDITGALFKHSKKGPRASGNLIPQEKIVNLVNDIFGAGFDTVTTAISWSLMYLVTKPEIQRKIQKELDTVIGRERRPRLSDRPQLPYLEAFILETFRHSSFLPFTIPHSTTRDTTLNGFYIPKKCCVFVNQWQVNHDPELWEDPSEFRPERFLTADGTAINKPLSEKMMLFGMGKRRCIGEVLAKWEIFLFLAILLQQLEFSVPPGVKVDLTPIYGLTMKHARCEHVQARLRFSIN
In short: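 P450-Glo CYP1A2 enzyme–proluciferin substrate mix with compound 10 min at room temperature, then NADPH regeneration 1 h at room temperature. Luciferin detection reagent added, luminescence read after 20 min; furafylline positive control.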

[15] = biological target: Cytochrome P450 3A4 (Homo sapiens) (UniProt P08684); assay: Cytochrome P450 Family 3 Subfamily A Member 4 (CYP3A4) small molecule antagonists: luciferase reporter qHTS assay (AID 1671201)
Sequence of Cytochrome P450 3A4 (Homo sapiens) (P08684 whole entry, looked up): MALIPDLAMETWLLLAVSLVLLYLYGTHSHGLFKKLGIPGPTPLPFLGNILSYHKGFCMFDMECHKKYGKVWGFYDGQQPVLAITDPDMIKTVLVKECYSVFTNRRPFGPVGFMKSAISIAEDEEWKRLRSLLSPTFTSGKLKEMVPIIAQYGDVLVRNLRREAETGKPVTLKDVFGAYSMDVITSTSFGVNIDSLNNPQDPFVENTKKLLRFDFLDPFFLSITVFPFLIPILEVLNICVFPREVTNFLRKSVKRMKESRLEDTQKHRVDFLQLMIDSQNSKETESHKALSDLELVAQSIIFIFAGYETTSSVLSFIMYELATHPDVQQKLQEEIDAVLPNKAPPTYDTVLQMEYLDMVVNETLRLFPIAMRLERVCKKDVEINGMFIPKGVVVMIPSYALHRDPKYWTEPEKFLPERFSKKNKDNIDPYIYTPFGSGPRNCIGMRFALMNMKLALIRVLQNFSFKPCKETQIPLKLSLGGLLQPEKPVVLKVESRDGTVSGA
In short: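 Enzyme and proluciferin substrate are mixed with test chemicals for 10 min, then NADPH regeneration system drives turnover for 1 h at room temperature. A detection reagent halts the reaction; luminescence after 20 min gives relative activity.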

[16] = biological target: Nuclear receptor subfamily 1 group I member 2 (Homo sapiens) (UniProt O75469); assay: Human pregnane X receptor (PXR) activation by small molecules, qHTS assay (AID 1346985); note: nearly all actives have a fitted effect of over 40% in size; note: potency is the fitted concentration of half-maximal effect
In short: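 DPX-2 cells (HepG2 co-transfected with a PXR response element and a CYP3A4-promoter luciferase construct) were seeded at 2,000 per well, rested 5 hr at 37C, then exposed to DMSO-dissolved compounds for 24 hr. Activation was read as luciferase luminescence.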
% is set by controls: 0 for no effect and ±100 for the full control effect.

CC(C)=CCC1C(=O)N(c2ccccc2)N(c2ccccc2)C1=O
active: Potency [7] 29.8 µM | Potency [8] 28.2 µM | Potency [9] 5.01 µM | Potency [11] 27.5 µM
inactive: Potency [1] | Potency [2] | Potency [3] | Potency [4] | Potency [5] | Potency [6] | Potency [10] | Potency [12]

CN(C)CCC=C1c2ccccc2C=Cc2ccccc21
inactive: Potency [1] | Potency [3] | Potency [4] | Potency [5] | Potency [6] | Potency [7] | max activation [8] 0.747% | Potency [11] | Potency [13] | Potency [14]
active: Potency [2] 13.3 µM | Potency [9] 31.6 µM | Potency [10] 6.17 µM

O=C(Cn1ccnc1[N+](=O)[O-])NCCO
inactive: Potency [1] | Potency [2] | Potency [3] | Potency [4] | Potency [5] | Potency [6] | Potency [7] | Potency [10] | Potency [11] | Potency [13] | Potency [14] | Potency [12] | Potency [15]

Cc1ccc2c(Br)cc(Br)c(O)c2n1
inactive: Potency [1] | Potency [2] | Potency [3] | Potency [5] | Potency [6] | max activation [8] -3.38% | Potency [9] | Potency [10] | Potency [12] | Potency [15]
active: Potency [4] 21.1 µM | Potency [7] 11.9 µM | Potency [14] 36.3 µM

CN1CCCN=C1COC(=O)C(O)(c1ccccc1)C1CCCCC1 (stereo unspecified)
inactive: Potency [1] | Potency [2] | Potency [3] | Potency [4] | Potency [5] | Potency [6] | Potency [7] | max activation [8] -0.811% | Potency [16] | Potency [11] | Potency [13] | Potency [14]
active: Potency [10] 0.617 µM | Potency [12] 4.77 µM

Cc1ccc(CO)cc1
active: Potency [14] 32.1 µM
inactive: Potency [1] | Potency [2] | Potency [3] | Potency [4] | Potency [5] | Potency [6] | Potency [7] | Potency [10] | Potency [11] | Potency [13] | Potency [12] | Potency [15]

Cc1ccc(OC(=O)c2ccccc2O)cc1
active: Potency [13] 35.6 µM | Potency [14] 35.6 µM
inactive: Potency [1] | Potency [2] | Potency [3] | Potency [4] | Potency [5] | Potency [6] | Potency [7] | Potency [10] | Potency [11]

NCCNCCO
inactive: Potency [1] | Potency [2] | Potency [3] | Potency [4] | Potency [5] | Potency [6] | Potency [7] | Potency [11] | Potency [13] | Potency [14] | Potency [12] | Potency [15]
active: Potency [10] 28.6 µM

C[C@]1(Cn2ccnn2)[C@H](C(=O)O)N2C(=O)C[C@H]2S1(=O)=O
inactive: Potency [1] | Potency [2] | Potency [3] | Potency [4] | Potency [5] | Potency [6] | Potency [7] | max activation [8] -2% | Potency [9] | Potency [16] | Potency [10] | Potency [11] | Potency [13] | Potency [14] | Potency [12] | Potency [15]

C=CCc1ccccc1OCC(O)CNC(C)C (stereo unspecified)
active: Potency [10] 5.49 µM | Potency [14] 12.3 µM
inactive: Potency [1] | Potency [2] | Potency [3] | Potency [4] | Potency [5] | Potency [6] | Potency [7] | Potency [11] | Potency [13] | Potency [12] | Potency [15]

CN1CCCC(n2nc(Cc3ccc(Cl)cc3)c3ccccc3c2=O)CC1 (stereo unspecified)
inactive: Potency [1] | Potency [3] | Potency [5] | max activation [8] -1.86% | Potency [14]
active: Potency [2] 13.3 µM | Potency [4] 29.8 µM | Potency [6] 26.6 µM | Potency [7] 5.31 µM | Potency [9] 28.2 µM | Potency [16] 20 µM | Potency [10] 1.1 µM

COc1ccc(OC(=O)N(CC(=O)O)Cc2ccc(OCCc3nc(-c4ccccc4)oc3C)cc2)cc1
active: Potency [13] 13.8 µM | Potency [14] 17.4 µM
inactive: Potency [1] | Potency [2] | Potency [3] | Potency [4] | Potency [5] | Potency [6] | Potency [7] | Potency [10] | Potency [11] | Potency [12]

CCC(=O)OC
inactive: Potency [1] | Potency [2] | Potency [3] | Potency [4] | Potency [5] | Potency [6] | Potency [7] | Potency [10] | Potency [11] | Potency [13] | Potency [14] | Potency [12] | Potency [15]

Cc1ccc(Cl)c(Nc2ccccc2C(=O)O)c1Cl
active: Potency [13] 17.4 µM
inactive: Potency [1] | Potency [2] | Potency [3] | Potency [4] | Potency [5] | Potency [6] | Potency [7] | max activation [8] 0.813% | Potency [9] | Potency [16] | Potency [10] | Potency [14] | Potency [12] | Potency [15]

C/C=C/C=C/C=O
inactive: Potency [1] | Potency [2] | Potency [3] | Potency [4] | Potency [5] | Potency [6] | Potency [7] | Potency [10] | Potency [11] | Potency [13] | Potency [14] | Potency [12] | Potency [15]

N#CCCN(CCO)CCO
inactive: Potency [1] | Potency [2] | Potency [3] | Potency [4] | Potency [5] | Potency [6] | Potency [7] | Potency [10] | Potency [11] | Potency [13] | Potency [14] | Potency [12]

O=C(O)C[C@H](NC(=O)OCc1ccccc1)C(=O)O
inactive: Potency [1] | Potency [2] | Potency [3] | Potency [4] | Potency [5] | Potency [6] | Potency [7] | Potency [10] | Potency [11] | Potency [13] | Potency [14] | Potency [12] | Potency [15]
